In the antibiotic and cytotoxicity screens of Wong et al. (2023):
Screen size: about 39,000 compounds; about 1,500 (3.8%) were called active. For the sample, actives were picked, then their nearest neighbours and some compounds at random.

These compounds were tested on HSkMC (human skeletal muscle cells) (assay: cytotoxicity call (relative viability < 0.9)). Details: 10 µM.

SMILES	cytotoxicity call
C[C@@H]1CN([C@@H](C)CO)C(=O)c2c(c3ccccc3n2C)-c2ccccc2CO[C@@H]1CN(C)C(=O)Oc1ccccc1	inactive
Cc1scc(CCN)c1C	inactive
C[C@@]12C(=O)OC(=O)[C@]1(C)[C@H]1CC[C@@H]2O1	active
CC(C)(C)NCC(O)c1ccccc1Cl.Cl (configuration not stated)	inactive
NCCO.NCCO.O[AsH]O[AsH]O (configuration not stated)	inactive
COc1cc(C=O)cc(OC)c1OC	inactive
Nc1ccc2c(c1)Cc1ccccc1-2	inactive
CCOC(OCC)P(=O)(O)CCCN	inactive
COCC(=O)N[C@@H]1[C@@H]2CNC[C@@H]21	inactive
CC(=O)OCC1=C(C(=O)O)N2C(=O)[C@@H](NC(=O)CCC[C@@H](N)C(=O)O)[C@@H]2SC1	inactive
Cn1cc([C@@H](O)c2ccccc2)[n+](C)c1	inactive
COc1cccc2c1C(=O)c1c(O)c3c(c(O)c1C2=O)C[C@@](O)(C(=O)CO)C[C@@H]3O[C@H]1C[C@H](N2CCO[C@H](OC)C2)[C@H](O)[C@H](C)O1	active
c1ccc(CN2CCNCC2)nc1	inactive
CC(=O)OC1C2CCC3C(C)(O)C4CC(O)C(C)(C)C4(O)C(O)CC13CC2(C)O (configuration not stated)	inactive
COc1cccc(-c2ccc3c(CCN)c[nH]c3c2)c1	inactive
CCN1C[C@@]2(C)CC[C@H](OC)C34[C@@H]2[C@H](O)[C@]2(OCO[C@@]25C[C@H](OC)[C@H]2C[C@]3(O)[C@@H]5[C@H]2O)[C@@H]14	inactive
CC1CCC2(NC1)OC1CC3C4CC=C5CC(O)CCC5(C)C4CCC3(C)C1C2C (configuration not stated)	inactive
CC1CC(C)C(=O)C(C(O)CC2CC(=O)NC(=O)C2)C1 (configuration not stated)	inactive
CNC(=O)Oc1ccc2c(c1)C1(C)CCN(C)C1N2C.O=C(O)c1ccccc1O (configuration not stated)	inactive
Cc1cccc(N2CCNCC2)n1	inactive
COc1cc2c3cc1Oc1c(OC)c(OC)cc4c1C(Cc1cccc(c1)Oc1ccc(c(O)c1)CC3N(C)CC2)N(C)CC4.Cl.Cl (configuration not stated)	inactive

SMILES	cytotoxicity call
CO[C@H]1[C@@H](O)C[C@@H](O[C@H]2[C@@H](O)C[C@@H](O[C@H]3[C@@H](O)C[C@@H](O[C@H]4CC[C@@]5(C)[C@@H](CC[C@H]6[C@@H]5C[C@@H](O)[C@@]5(C)[C@H](C7=CC(=O)OC7)CC[C@@]65O)C4)O[C@@H]3C)O[C@@H]2C)O[C@@H]1C	active
COc1ccc(OC(=O)N(C)C[C@H]2OCc3ccccc3-c3c(n(C)c4ccccc34)C(=O)N([C@H](C)CO)C[C@@H]2C)cc1	inactive
CCOCC(=O)N[C@H]1CCSC1=O	inactive
CN1C(=O)[C@]23CC4=CC=C[C@H](O)[C@H]4N2C(=O)[C@@]1(CO)SS3	active
Oc1ccccc1-c1ccccc1O	inactive
CC(=O)OC(C)(C)/C=C/C(=O)C(C)(O)[C@H]1[C@H](O)C[C@@]2(C)[C@H]3CC=C4[C@@H](C[C@H](O)C(=O)C4(C)C)[C@]3(C)C(=O)C[C@]12C (some centres not stated)	inactive
CCCCOC(=O)c1ccccc1C(=O)OCCCC	inactive
NC[C@H]1CCCc2ccc(Cl)cc21	inactive
C#CC1(O)CCC2C3CCC4=CC(=O)CCC4(C)C3CCC21C (configuration not stated)	inactive
CC(C)CC1C(=O)N2CCCC2C2(O)OC(NC(=O)C3C=C4c5cccc6[nH]c(Br)c(c56)CC4N(C)C3)(C(C)C)C(=O)N12.CS(=O)(=O)O (configuration not stated)	inactive
Cc1ccc2c(CCN)c(C)n(C)c2c1	inactive
CC12CCC3C(CCC4(O)CC(O)CCC34C=O)C1(O)CCC2C1=CC(=O)OC1 (configuration not stated)	active
N#CN1CCCC1	inactive
CN(C)C(=O)C(CCN1CCC(O)(c2ccc(Cl)cc2)CC1)(c1ccccc1)c1ccccc1.Cl	inactive
CC(=O)OC1CCC2(C)C(=CCC3C4CCC(=O)C4(C)CCC32)C1 (configuration not stated)	inactive
Cc1ccc(OC(=O)N(C)C[C@H]2OCc3ccccc3-c3c(n(C)c4ccccc34)C(=O)N([C@H](C)CO)C[C@@H]2C)cc1	active
CC(=O)Nc1ccc(Cl)cc1C	inactive
FCCN1C[C@H]2CCN[C@H]2C1	inactive
CC(=O)NCCSS(C)(=O)=O.CN(C)c1ccc2c(-c3ccccc3C(=O)O)c3ccc(N(C)C)cc3[o+]c2c1	inactive
CC(C)C[C@@H](NC(=O)[C@H](Cc1ccccc1)NC(=O)CNC(=O)[C@@H](C)NC(=O)[C@@H](N)Cc1ccc(O)cc1)C(=O)O	inactive
Nc1ccc(-c2ccc(N)cc2)cc1	inactive

SMILES	cytotoxicity call
CC(C)N(C)C[C@H]1CO[C@]2(CNCCOC2)C1	inactive
CNC(=O)Oc1ccc2c(c1)C1(C)CCN(C)C1N2C (configuration not stated)	inactive
COc1c(C[C@@H](C)O)c2c3c(C[C@@H](C)O)c(OC)c(=O)c4c(O)cc5c(c6c(cc(O)c(c1=O)c62)OCO5)c43	active
O=c1[nH]c2cc(N3CCNCC3)ccc2o1	inactive
CCC(COC(=O)c1cc(OC)c(OC)c(OC)c1)(c1ccccc1)N(C)C.O=C(O)C=CC(=O)O (configuration not stated)	inactive
CC(C)(CN)CNc1ccc([N+](=O)[O-])c2cccnc12	inactive
CC(=O)OC1CCC2(C)C(CCC3C2CCC2(C)C(C4=CC(=O)OC4)C(OC(C)=O)CC32O)C1 (configuration not stated)	active
Cc1cccc(CN2C[C@H]3OCCN(C)[C@H]3C2)n1	inactive
Br.COC(=O)C1=CCCN(C)C1	inactive
O=C1C=C2C=CC3CC2(O1)C1CCCCN31 (configuration not stated)	inactive
O=[N+]([O-])c1cc([As](=O)(O)O)ccc1O	inactive
CC(=O)N[C@@H]1[C@H](O[C@@H]2O[C@H](C[C@@H](O)[C@H]3O[C@@H](n4ccc(=O)[nH]c4=O)[C@H](O)[C@@H]3O)[C@H](O)[C@H](O)[C@H]2NC(=O)/C=C/CCCCCCCCC(C)C)O[C@@H](CO)[C@H](O)[C@H]1O	inactive
C[C@@H]1O[C@@H](O[C@@H]2C[C@@H](O)[C@]3(CO)[C@H]4[C@H](O)C[C@]5(C)[C@@H](C6=CC(=O)OC6)CC[C@]5(O)[C@@H]4CC[C@]3(O)C2)[C@H](O)[C@H](O)[C@H]1O	active
[N-]=[N+]=NCc1ccccc1C[C@]1(C(=O)NCCN2CCOCC2)N=C(c2ccc(OCCCO)cc2)O[C@H]1c1ccccc1N=[N+]=[N-]	inactive
O=C(c1ccno1)N1C[C@@H]2CCN[C@@H]2C1	inactive
CC1=C[C@H]2[C@]3(O)[C@H](C=C(CO)C[C@]2(O)C1=O)[C@H]1C(C)(C)[C@@]1(O)[C@H](O)[C@@H]3C	inactive
C[C@]12CC[C@H](Cl)C[C@@H]1CC[C@@H]1[C@@H]2CC[C@]2(C)C(=O)CC[C@@H]12	inactive
COc1ccc(OC)c(C(O)C(C)N)c1.Cl (configuration not stated)	inactive
Clc1ccc(C(c2ccc(Cl)cc2)C(Cl)(Cl)Cl)cc1	inactive
O=C1C=CC(=O)c2c(O)cccc21	inactive
CCC1(c2ccccc2)C(=O)NC(=O)NC1=O	inactive

SMILES	cytotoxicity call
CC(C)CCC[C@]1(C)C=Cc2c(O)c3c(c(CCC(C)C)c2O1)O[C@]12[C@H](C[C@@H]4C[C@H]1C(C)(C)O[C@]2(CC[C@@H](C)C(=O)O)[C@@H]4O)C3=O	inactive
O=C(O)C=CCO	inactive
CCOC(=O)c1c(CN2CCN(c3ccccc3)CC2)n(Cc2ccccc2)c2cc(Br)c(O)cc12	active
O=[N+]([O-])c1ccc(N(CCO)CCO)c2c1no[n+]2[O-]	active
NCCc1nccs1	inactive
Cc1cccc2[nH]c(CCN)nc12	inactive
NC(=O)c1cn([C@@H]2O[C@H](CO)[C@@H](O)[C@H]2O)c2ncnc(N)c12	inactive
c1cn(C[C@H]2CC[C@H]3NCCO[C@@H]23)cn1	inactive
CC[C@H]1/C=C/C=C/C[C@@H](C)[C@H](O)[C@@](C)(O)C(=O)[C@@H](C)[C@H](O)[C@@H](C)C(=O)[C@@H](C)[C@H](O)[C@@H](C)/C=C/C(=O)O[C@@H]2[C@H](C)[C@H](CC1)O[C@]1(CC[C@H](C)[C@H](C[C@@H](C)O)O1)[C@H]2C	active
N.N.[Cl][Pt][Cl]	inactive
CCCCC(=O)N1CC[C@H]2CNC[C@H]21	inactive
C[C@H]1[C@H](O)[C@@H](C)/C=C\C=C/CC\C=C/C=C\C=C/C=C\[C@@H](O[C@@H]2O[C@H](C)[C@@H](O)[C@H](N)[C@@H]2O)C[C@H]2O[C@@](O)(C[C@@H](O)[C@@H]2C(=O)O)C[C@@H](O)[C@@H](O)CC[C@@H](O)C[C@@H](O)C[C@@H](O)CC(=O)O[C@H]1C	inactive
CC1=C2C(=COC(C)C2C)C(O)=C(C(=O)O)C1=O (configuration not stated)	inactive
CCOC1OC2OC3(C)CCC4C(C)CCC(C1C)C24OO3 (configuration not stated)	inactive
CN1CCN(C(=O)CN=[N+]=[N-])CC1	inactive
COC(=O)C[C@H]1CC[C@H]2NC[C@H](O)COC[C@@H]2O1	inactive
OCC(Br)(Br)Br	inactive
C[C@]12CC/C(=N\OCCN)C[C@@H]1C(=O)C[C@@H]1[C@@H]2CC[C@]2(C)C(=O)CC[C@@H]12	active
Cn1ncnc2c(=O)n(C)c(=O)nc1-2	active
